What all share (assay): DAPPL (digital affinity profiling via proximity ligation, sequencing); 10 mM Tris-HCl pH 7.5, 50 mM NaCl, 1 mM DTT, 4% glycerol, room temperature, 30 min; GST-TFs on glutathione beads, 16-mer random dsDNA library, 0.1% formaldehyde crosslink after washing; high values mean tight binding
The target of one experiment is T1, FLI1 (Homo sapiens, UniProt Q01543 1-452).
T1 sequence: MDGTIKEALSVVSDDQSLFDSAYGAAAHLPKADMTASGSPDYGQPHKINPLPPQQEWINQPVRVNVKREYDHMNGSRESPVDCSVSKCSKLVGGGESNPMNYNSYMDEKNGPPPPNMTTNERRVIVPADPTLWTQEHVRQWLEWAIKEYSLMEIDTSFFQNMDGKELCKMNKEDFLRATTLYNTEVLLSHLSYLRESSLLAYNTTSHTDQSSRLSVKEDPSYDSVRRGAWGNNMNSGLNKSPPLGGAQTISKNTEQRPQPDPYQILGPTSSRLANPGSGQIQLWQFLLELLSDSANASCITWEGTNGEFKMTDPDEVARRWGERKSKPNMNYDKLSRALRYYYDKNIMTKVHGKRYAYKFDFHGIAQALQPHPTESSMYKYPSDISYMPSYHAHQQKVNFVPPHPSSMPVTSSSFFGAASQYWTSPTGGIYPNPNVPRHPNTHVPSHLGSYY
Conditions: protein: recombinant; tags: N-terminal GST; dsDNA, one strand shown. The method in brief:
(§1)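 Beads coated with glutathione captured GST-fused human transcription factors that had been expressed in yeast, and the factors were then given DNA barcodes and pooled with a tag-only sample. The pools were incubated with 200 nmole of a random double-stranded 16-mer DNA library in Tris/NaCl/DTT/glycerol buffer for 30 min at room temperature, washed, crosslinked with 0.1% formaldehyde and proximity-ligated with BsaI/T4 ligase at 37 °C for 1 h. PCR amplification and Illumina NextSeq500 sequencing came last. Binding signal is each hexamer's read frequency for a factor divided by its frequency for the tag-only sample.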

A further experiment deals with T2, ELK1 (Homo sapiens, UniProt P19419 1-428).
T2 sequence: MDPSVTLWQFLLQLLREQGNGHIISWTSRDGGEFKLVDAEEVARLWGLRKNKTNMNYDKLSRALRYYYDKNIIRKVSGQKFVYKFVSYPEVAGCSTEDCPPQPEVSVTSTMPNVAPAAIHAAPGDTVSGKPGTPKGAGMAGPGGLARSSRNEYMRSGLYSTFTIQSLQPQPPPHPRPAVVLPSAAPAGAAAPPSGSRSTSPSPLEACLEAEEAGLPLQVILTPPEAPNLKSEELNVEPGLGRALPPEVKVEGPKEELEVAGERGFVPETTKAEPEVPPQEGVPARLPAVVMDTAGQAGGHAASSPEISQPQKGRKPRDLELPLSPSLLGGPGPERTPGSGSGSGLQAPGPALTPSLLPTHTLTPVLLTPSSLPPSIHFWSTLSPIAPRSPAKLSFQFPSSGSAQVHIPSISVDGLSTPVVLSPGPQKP
Conditions: protein: recombinant; tags: N-terminal GST; dsDNA, one strand shown. The method in brief: as §1

Another experiment addresses T3, GABPA (Homo sapiens, UniProt Q06546 1-454).
T3 sequence: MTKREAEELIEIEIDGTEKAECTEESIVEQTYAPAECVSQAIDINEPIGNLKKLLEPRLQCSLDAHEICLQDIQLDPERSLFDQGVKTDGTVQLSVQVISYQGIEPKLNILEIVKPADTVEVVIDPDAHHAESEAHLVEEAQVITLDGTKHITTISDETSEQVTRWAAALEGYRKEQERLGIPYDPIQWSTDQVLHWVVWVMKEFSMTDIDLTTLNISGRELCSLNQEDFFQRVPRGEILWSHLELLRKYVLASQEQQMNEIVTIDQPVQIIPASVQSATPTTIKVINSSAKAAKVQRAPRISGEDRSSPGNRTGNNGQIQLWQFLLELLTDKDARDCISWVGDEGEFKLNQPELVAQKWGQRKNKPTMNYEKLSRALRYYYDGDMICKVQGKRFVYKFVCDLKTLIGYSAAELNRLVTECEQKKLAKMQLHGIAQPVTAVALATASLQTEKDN
Conditions: protein: recombinant; tags: N-terminal GST; dsDNA, one strand shown. The method in brief: as §1

The next experiment addresses T4, ERG (Homo sapiens, UniProt P11308 1-479).
T4 sequence: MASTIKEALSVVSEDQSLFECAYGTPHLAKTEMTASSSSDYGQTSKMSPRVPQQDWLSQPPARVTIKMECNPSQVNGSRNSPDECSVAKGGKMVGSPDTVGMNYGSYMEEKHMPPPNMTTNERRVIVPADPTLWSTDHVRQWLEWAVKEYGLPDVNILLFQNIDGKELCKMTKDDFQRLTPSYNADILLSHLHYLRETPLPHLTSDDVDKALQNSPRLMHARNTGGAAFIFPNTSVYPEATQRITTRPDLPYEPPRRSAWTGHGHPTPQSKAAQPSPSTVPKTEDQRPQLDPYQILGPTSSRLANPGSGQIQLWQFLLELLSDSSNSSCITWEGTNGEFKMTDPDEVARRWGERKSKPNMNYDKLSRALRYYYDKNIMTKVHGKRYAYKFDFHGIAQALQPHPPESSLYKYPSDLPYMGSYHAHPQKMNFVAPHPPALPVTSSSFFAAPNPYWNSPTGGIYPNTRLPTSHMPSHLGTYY
The following applies: protein: recombinant; tags: N-terminal GST; dsDNA, one strand shown. The method in brief: as §1

Another experiment has as its target T5, EHF (Homo sapiens, UniProt Q9NZC4 1-300).
T5 sequence: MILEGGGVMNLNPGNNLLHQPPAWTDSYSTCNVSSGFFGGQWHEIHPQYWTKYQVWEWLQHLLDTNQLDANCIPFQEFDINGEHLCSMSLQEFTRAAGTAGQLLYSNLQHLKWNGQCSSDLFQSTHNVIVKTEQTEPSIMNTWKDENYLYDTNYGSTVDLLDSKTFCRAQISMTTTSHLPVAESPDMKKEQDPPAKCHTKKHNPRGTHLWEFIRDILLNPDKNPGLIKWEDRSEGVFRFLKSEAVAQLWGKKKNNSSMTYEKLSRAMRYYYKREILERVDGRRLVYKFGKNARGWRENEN
The following applies: protein: recombinant; tags: N-terminal GST; dsDNA, one strand shown. The method in brief:
as §1

The next experiment deals with SPI1 (Homo sapiens, UniProt P17947 1-270). The following applies: protein: recombinant; tags: N-terminal GST; dsDNA, one strand shown. The method in brief: as §1
For a further experiment, the target named is SPIB (Homo sapiens, UniProt Q01892 1-262). The following applies: protein: recombinant; tags: N-terminal GST; dsDNA, one strand shown. The method in brief:
as §1

Another experiment has as its target T6, ELK3 (Homo sapiens, UniProt P41970 1-407).
T6 sequence: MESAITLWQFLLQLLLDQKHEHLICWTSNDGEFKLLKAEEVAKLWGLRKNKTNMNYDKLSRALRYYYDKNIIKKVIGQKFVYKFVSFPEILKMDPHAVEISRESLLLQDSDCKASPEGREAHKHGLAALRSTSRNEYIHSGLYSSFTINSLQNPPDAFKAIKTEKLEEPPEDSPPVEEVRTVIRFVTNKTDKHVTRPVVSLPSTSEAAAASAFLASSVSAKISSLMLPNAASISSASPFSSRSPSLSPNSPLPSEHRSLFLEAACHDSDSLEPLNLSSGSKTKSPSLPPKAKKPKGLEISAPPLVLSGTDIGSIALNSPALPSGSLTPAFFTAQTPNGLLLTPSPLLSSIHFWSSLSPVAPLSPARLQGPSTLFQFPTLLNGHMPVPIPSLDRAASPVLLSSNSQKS
The following applies: protein: recombinant; tags: N-terminal GST; dsDNA, one strand shown. The method in brief: as §1

The target in the next experiment is T7, FEV (Homo sapiens, UniProt Q99581 1-238).
T7 sequence: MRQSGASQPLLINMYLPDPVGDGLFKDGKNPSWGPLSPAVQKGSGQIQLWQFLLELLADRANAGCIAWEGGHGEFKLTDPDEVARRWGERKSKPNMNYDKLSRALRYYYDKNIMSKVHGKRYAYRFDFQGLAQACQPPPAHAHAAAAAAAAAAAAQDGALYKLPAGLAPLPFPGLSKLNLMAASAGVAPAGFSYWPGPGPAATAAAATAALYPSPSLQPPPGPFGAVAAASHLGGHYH
Conditions: protein: recombinant; tags: N-terminal GST; dsDNA, one strand shown. The method in brief: as §1

The target in a further experiment is ETV5 (Homo sapiens, UniProt P41161 1-510). The following applies: protein: recombinant; tags: N-terminal GST; dsDNA, one strand shown. The method in brief:
as §1

Another experiment deals with HSF1 (Homo sapiens, UniProt Q00613 1-529). The following applies: protein: recombinant; tags: N-terminal GST; chain copies: 3; dsDNA, one strand shown. The method in brief: as §1
The target in the next experiment is T8, SPIC (Homo sapiens, UniProt Q8N5J4 1-248).
T8 sequence: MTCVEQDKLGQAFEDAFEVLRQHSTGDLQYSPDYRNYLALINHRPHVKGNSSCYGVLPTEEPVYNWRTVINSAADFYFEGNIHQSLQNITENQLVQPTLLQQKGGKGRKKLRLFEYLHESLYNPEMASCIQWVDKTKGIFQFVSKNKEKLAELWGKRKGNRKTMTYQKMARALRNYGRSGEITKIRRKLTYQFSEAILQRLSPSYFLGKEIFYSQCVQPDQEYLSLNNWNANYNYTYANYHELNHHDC
Conditions: protein: recombinant; tags: N-terminal GST; dsDNA, one strand shown. The method in brief:
as §1

A further experiment has as its target T9, ELK4 (Homo sapiens, UniProt P28324-2 1-405).
T9 sequence: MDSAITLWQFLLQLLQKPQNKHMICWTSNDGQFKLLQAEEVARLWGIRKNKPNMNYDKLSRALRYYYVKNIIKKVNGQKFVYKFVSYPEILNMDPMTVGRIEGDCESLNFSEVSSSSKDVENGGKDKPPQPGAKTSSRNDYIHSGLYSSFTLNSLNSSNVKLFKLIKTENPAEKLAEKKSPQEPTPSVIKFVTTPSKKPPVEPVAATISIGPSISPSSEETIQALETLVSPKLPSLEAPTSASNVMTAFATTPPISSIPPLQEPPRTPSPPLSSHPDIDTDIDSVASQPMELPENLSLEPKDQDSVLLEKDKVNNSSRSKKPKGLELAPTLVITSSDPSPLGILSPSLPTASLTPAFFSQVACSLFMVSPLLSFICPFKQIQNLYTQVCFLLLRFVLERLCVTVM
Conditions: protein: recombinant; tags: N-terminal GST; dsDNA, one strand shown. The method in brief:
as §1

The target of a further experiment is T10, ELF3 (Homo sapiens, UniProt P78545 1-371).
T10 sequence: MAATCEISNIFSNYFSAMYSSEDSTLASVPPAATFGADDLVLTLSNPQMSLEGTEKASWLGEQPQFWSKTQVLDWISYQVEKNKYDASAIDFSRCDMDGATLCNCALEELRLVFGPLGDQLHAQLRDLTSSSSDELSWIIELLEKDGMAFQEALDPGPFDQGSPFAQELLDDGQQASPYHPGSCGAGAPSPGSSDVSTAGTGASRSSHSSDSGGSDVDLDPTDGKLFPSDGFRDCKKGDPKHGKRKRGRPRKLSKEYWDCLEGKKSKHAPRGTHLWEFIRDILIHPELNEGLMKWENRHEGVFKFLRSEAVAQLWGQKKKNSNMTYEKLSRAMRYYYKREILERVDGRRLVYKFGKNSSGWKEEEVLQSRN
The following applies: protein: recombinant; tags: N-terminal GST; dsDNA, one strand shown. The method in brief: as §1

For the next experiment, the target named is CRX (Homo sapiens, UniProt O43186 1-299). Conditions: protein: recombinant; tags: N-terminal GST; dsDNA, one strand shown. The method in brief:
as §1

The target in a further experiment is ETV1 (Homo sapiens, UniProt P50549 1-477). Conditions: protein: recombinant; tags: N-terminal GST; dsDNA, one strand shown. The method in brief: as §1
Chain of ETV1 (P50549 whole entry): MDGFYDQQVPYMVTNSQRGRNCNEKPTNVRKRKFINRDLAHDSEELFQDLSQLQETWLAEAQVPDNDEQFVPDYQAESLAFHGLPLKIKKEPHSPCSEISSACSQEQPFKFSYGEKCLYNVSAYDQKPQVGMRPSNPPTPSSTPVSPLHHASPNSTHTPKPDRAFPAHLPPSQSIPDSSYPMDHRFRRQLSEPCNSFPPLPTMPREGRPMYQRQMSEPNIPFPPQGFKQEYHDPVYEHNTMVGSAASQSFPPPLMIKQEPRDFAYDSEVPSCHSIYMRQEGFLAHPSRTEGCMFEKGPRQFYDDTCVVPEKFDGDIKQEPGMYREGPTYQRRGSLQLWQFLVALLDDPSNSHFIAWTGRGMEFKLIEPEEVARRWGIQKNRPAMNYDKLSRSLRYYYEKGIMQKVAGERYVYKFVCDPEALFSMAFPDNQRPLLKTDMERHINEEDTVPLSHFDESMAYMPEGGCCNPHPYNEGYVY

Chain of SPIB (Q01892 whole entry): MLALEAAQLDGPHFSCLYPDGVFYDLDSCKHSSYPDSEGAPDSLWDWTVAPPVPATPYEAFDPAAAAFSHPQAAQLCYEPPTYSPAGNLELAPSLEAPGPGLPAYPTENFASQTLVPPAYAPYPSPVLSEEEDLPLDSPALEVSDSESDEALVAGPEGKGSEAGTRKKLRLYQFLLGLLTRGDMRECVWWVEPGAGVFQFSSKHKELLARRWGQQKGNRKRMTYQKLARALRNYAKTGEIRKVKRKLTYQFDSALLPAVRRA
Chain of ETV5 (P41161 whole entry): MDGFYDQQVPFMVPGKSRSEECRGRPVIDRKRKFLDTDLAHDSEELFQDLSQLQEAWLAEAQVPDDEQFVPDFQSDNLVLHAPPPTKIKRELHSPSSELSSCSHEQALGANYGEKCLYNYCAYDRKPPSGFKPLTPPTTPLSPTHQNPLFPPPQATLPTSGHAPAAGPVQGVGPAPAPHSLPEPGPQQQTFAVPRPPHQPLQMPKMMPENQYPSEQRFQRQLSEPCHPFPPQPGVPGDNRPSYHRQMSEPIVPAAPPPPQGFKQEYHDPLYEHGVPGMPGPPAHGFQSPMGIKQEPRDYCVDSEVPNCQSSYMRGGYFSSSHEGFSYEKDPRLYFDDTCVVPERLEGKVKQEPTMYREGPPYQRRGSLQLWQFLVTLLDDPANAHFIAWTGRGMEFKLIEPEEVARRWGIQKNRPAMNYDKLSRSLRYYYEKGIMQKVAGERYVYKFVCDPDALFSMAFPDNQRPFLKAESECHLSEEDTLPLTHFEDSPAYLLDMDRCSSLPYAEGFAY
Chain of CRX (O43186 whole entry): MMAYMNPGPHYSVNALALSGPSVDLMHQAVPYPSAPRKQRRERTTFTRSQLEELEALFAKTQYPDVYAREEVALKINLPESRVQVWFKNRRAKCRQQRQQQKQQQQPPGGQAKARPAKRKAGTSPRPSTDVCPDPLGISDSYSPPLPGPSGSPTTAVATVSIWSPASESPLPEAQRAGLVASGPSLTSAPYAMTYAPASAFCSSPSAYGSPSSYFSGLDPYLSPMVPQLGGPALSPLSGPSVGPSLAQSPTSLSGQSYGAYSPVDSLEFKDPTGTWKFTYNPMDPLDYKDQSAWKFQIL
Chain of HSF1 (Q00613 whole entry): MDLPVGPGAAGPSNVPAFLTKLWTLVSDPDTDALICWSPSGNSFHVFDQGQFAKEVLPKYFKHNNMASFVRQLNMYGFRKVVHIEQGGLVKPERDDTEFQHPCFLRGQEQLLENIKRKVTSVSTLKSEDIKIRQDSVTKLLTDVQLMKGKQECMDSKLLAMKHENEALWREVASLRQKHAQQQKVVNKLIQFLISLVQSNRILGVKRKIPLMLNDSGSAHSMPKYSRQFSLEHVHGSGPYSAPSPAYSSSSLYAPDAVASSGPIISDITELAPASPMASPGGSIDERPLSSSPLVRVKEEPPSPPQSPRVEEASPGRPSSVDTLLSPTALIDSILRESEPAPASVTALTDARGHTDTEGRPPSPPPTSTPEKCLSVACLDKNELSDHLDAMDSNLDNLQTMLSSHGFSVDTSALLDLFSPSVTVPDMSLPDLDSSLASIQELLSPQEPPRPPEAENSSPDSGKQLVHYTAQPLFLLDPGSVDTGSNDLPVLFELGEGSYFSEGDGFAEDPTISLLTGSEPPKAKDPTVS

For TGTTCG, the binding signal with FLI1 was 1.19 fold enrichment (6-mer frequency, TF over GST control); with ELK1, 1.1 fold enrichment (6-mer frequency, TF over GST control); with GABPA it was 1.07 fold enrichment (6-mer frequency, TF over GST control); with ERG, 1.04 fold enrichment (6-mer frequency, TF over GST control); with EHF, 1.2 fold enrichment (6-mer frequency, TF over GST control); in the experiment with SPI1, 1.06 fold enrichment (6-mer frequency, TF over GST control). Besides, the binding signal with SPIB is 1.09 fold enrichment (6-mer frequency, TF over GST control); with ELK3, 1.03 fold enrichment (6-mer frequency, TF over GST control); with FEV, 1.01 fold enrichment (6-mer frequency, TF over GST control); with ETV5, 1.06 fold enrichment (6-mer frequency, TF over GST control); with HSF1, 1.6 fold enrichment (6-mer frequency, TF over GST control); with SPIC, 1.15 fold enrichment (6-mer frequency, TF over GST control). In addition, the binding signal with ELK4 was 1.01 fold enrichment (6-mer frequency, TF over GST control); in the experiment with ELF3, 1.17 fold enrichment (6-mer frequency, TF over GST control); in the experiment with CRX it was 1.06 fold enrichment (6-mer frequency, TF over GST control); with ETV1, 1.05 fold enrichment (6-mer frequency, TF over GST control).
